This is an account of results in PubChem BioAssay.

Test [1] deals with 6-phosphogluconate dehydrogenase, decarboxylating (Homo sapiens) (UniProt P52209). Briefly: inhibition of human phosphogluconate dehydrogenase – biochemical, recombinant enzyme, NADPH absorbance, primary screen (AID 1159550;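 active = at least 20% inhibition of 6-phosphogluconate dehydrogenase activity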). The conditions noted are these: recombinant 6PGD, NADPH absorbance 341 nm; at 10 µM; stronger effect = higher value.
The subject of test [2] is Aerobactin synthetase IucA (Klebsiella pneumoniae hvKP1). The test can be described thus: IucA enzyme inhibition, primary screen, biochemical, Spectrum library (AID 1346200).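 Note: 100% = wells without compound and 0% = wells lacking enzyme.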 Conditions: malachite green pyrophosphate, A620, at 8 µM, stronger effect = lower value.
For test [3], the target named is Mitogen-activated protein kinase 7 (Homo sapiens) (UniProt Q13164). The test can be described thus: Gal4-ERK5 driven luciferase induction – cell-based, HTS, primary screen (AID 1508626;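 active = luciferase signal above three times the same-plate solvent-only control wells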;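 note: luciferase driven by Gal4-ERK5 fusion binding five Gal4 sites before minimal TATA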). The conditions noted are these: HeLa Gal4-ERK5 transactivation, 18 h, at 5 µM, stronger effect = higher value.
Sequence of Mitogen-activated protein kinase 7 (Homo sapiens) (Q13164 whole entry, looked up, the tested form may be a part): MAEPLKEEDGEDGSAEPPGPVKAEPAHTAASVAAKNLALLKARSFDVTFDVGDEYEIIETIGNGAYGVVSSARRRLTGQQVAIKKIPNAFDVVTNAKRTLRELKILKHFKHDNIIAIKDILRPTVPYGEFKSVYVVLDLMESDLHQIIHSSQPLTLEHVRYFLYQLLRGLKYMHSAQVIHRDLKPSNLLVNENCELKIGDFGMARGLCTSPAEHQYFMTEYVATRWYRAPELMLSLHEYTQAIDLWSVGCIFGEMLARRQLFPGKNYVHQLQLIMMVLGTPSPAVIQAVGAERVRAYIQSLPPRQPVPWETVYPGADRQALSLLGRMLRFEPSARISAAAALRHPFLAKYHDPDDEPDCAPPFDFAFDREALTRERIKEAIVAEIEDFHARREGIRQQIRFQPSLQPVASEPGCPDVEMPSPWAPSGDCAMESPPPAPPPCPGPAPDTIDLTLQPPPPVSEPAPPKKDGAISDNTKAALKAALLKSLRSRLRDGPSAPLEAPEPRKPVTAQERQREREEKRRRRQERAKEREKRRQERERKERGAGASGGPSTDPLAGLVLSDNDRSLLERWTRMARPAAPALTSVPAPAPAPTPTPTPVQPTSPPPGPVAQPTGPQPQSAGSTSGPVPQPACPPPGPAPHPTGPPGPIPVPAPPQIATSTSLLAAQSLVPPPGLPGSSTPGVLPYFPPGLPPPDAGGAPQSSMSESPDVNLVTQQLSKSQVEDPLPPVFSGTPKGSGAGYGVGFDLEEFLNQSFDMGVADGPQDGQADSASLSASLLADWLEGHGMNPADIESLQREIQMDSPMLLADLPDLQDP
Test [4] is described as follows: viability loss with induced miR-34 in A549 – imaging, A549 dox-inducible miR-34, nuclei and caspase counts, primary screen (AID 1347080;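 active = compounds whose cell count with miR-34 switched on is under 0.7 times the count with it off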). The conditions noted are these: A549 miR-34 inducible, Hoechst nuclei count, 48 h.
The nature of test [5]: MELAS cybrid and Rieske KO viability enhancers – cell-based, MELAS cybrids, Rieske KO mouse fibroblasts, CellTiter-Glo, primary screen (AID 1508586;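 active = mean z-score across replicates of 1.96 or higher in either the MELAS or the Rieske mutant cell line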;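 note: z relative to plate mean and SD of compound and empty wells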). The conditions noted are these: low glucose.
The nature of test [6]: galactose survival enhancers in mitochondrial complex I cybrids – cell-based, galactose medium, ATP luminescence, primary screen (AID 1645843;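 active = z-score of at least 1.8 in each of two replicates, scored against plate mean and spread of sample wells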;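 note: positive z means more ATP and so rescue of galactose-driven cybrid death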). The conditions noted are these: complex I mutant cybrid cells, 72 h, stronger effect = higher value.
The nature of test [7]: P. berghei load reduction in hepatocytes – cell-based, HepG2, luciferase luminescence, HepG2 viability, primary screen (AID 624349; in the data active = parasite load remaining mostly below about 12%, no sharp cut-off; inactive = mostly above about 10%;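 note: 100% = mean of DMSO negative control wells on the same plate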). Conditions: P. berghei liver stage in HepG2, luciferase luminescence, concentration not given here; parasite load remaining: stronger effect = lower value; viability: measured here: HepG2 viability without parasites.
Test [8] in a line: signal quenchers or enhancers, Cy5 substrate/SSB – biochemical, NIH Clinical Collection, E. coli SSB, artefact control for HCV NS3 helicase inhibitor project (AID 743268). Conditions: Cy5-oligo bound E. coli SSB, fluorescence interference.
Test [9] concerns Hepatitis C virus NS3 helicase. The test can be described thus: blockers of NS3h binding to DNA – biochemical, fluorescence polarization, NIH Clinical Collection, primary screen (AID 743270). Conditions: NS3 helicase binding to Cy5-dT15 DNA, stronger effect = higher value, concentration not given here.
In test [10] the target is Single-stranded DNA-binding protein (Escherichia coli (strain K12)) (UniProt P0AGE0). Briefly: SSB-ssDNA binding inhibitors – biochemical, fluorescence polarization, NIH Clinical Collection, counter-screen for HCV NS3 helicase inhibitor project (AID 743271; in the data active = inhibition above about 28%). Conditions: E. coli SSB-DNA binding, stronger effect = higher value, concentration not given here.
Test [11] is described as follows: compounds distorting NS3 helicase fluorescence signal – biochemical, NIH Clinical Collection, artefact control for HCV NS3 helicase inhibitor project (AID 743272).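 Note: HCV NS3 helicase with a Cy5 labelled single stranded DNA probe.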 Conditions: fluorescence interference counterscreen, HCV NS3 helicase assay; stronger effect = lower value.
The nature of test [12]: viability loss in pontine glioma line – cell-based, SU-DIPG-XIII, MIPE4.0, CellTiter-Glo, qHTS, dose response (AID 1347061; cut-off not given, nearly all actives have AC50 up to about 37 µM;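 note: cells exposed to compound for 48 hours before readout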). Conditions: CellTiter-Glo ATP luminescence.
Test [13] in a line: viability loss in pontine glioma line – cell-based, JHH-DIPG-1, MIPE4.0, CellTiter-Glo, qHTS, dose response (AID 1347062; cut-off not given, nearly all actives have AC50 up to about 27 µM). Conditions: JHH-DIPG-1 viability, CellTiter-Glo ATP luminescence.
Test [14] in a line: viability loss in pontine glioma line – cell-based, SU-DIPG-IV, MIPE4.0, CellTiter-Glo, qHTS, dose response (AID 1347063; cut-off not given, nearly all actives have AC50 up to about 30 µM;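 note: compound exposure lasted 48 hours before the viability readout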). The conditions noted are these: CellTiter-Glo ATP luminescence.
Test [15] is described as follows: growth inhibition of DIPG cells – cell-based, MIPE4.0 library, CellTiter-Glo luminescence, qHTS (AID 1347066; cut-off not given, nearly all actives have AC50 up to about 30 µM;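 note: cells exposed to compound for 48 hours before readout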). The conditions noted are these: SU-DIPG-VI viability, CellTiter-Glo ATP luminescence.
The target of test [16] is NAD(+) hydrolase SARM1 (Homo sapiens) (UniProt Q6SZW1). Briefly: blocking NAD cleavage by SARM1 SAM-TIR – cell lysate, NAD-Glo luminescence (AID 1508614;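 active = compound whose remaining NAD level is above about 45 nM, limit read from the data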;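 note: higher remaining NAD means stronger inhibition of SARM1 NADase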). The conditions noted are these: SAM-TIR HEK293T lysate NADase, at 1 µM, stronger effect = higher value.
Sequence of NAD(+) hydrolase SARM1 (Homo sapiens) (Q6SZW1 whole entry, looked up): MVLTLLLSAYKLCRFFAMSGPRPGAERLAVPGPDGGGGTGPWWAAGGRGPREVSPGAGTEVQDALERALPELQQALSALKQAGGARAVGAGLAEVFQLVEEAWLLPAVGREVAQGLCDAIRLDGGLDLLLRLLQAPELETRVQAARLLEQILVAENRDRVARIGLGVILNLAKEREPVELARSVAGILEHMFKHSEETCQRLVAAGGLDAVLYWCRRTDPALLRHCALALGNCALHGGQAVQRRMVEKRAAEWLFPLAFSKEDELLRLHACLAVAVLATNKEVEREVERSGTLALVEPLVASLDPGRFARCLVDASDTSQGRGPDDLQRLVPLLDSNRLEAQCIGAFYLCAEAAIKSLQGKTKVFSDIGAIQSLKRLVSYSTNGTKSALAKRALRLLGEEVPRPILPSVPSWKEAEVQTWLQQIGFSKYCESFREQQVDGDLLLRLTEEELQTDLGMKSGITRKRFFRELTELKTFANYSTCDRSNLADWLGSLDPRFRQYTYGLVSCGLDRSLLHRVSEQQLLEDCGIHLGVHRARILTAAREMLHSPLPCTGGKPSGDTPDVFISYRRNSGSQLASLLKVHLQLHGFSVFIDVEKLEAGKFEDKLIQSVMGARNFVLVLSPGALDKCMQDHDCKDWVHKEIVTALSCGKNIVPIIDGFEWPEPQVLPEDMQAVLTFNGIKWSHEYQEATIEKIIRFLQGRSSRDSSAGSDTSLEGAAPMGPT
Test [17] is described as follows: blockers of polyQ-driven CASP3 activation – cell-based (AID 1583). Conditions: polyglutamine-induced caspase-3 activation, cell assay; stronger effect = higher value;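 tested at 10 µM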.
Test [18] can be described thus: yeast 75Q aggregation reduction – 75Q-TubU reporter (AID 1593). The conditions noted are these: Yeast 75Q polyglutamine aggregation reporter.
A short description of test [19]: restoration of touch response, mutant HTT neurons – whole organism, C. elegans mechanosensory neurons, N-terminal huntingtin (AID 1599). The conditions noted are these: C. elegans polyQ-huntingtin mechanosensory neurons, stronger effect = higher value.
Test [20] is described as follows: blockers of cytochrome c efflux from mitochondria – biochemical, purified mitochondria (AID 1603).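 Note: mouse liver mitochondria challenged with calcium chloride; signal normalized to the plate average as 100%.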 Conditions: stronger effect = lower value.
Test [21] is described as follows: polyglutamine aggregate formation blockers (AID 1604). The conditions noted are these: polyglutamine-induced protein aggregation inhibition assay; stronger effect = higher value; tested at 2.5 µM.
Test [22] in a line: rescue of PC12 cells from polyQ htt toxicity – LDH release (AID 1610). Conditions: PC12 mutant huntingtin toxicity, final LDH at 4 uM, stronger effect = lower value.
Test [23] can be described thus: glutamate transport activators, MN-1 cells, MN-1 cell line (AID 1612).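 Note: tested at 1 µM final; 0% = mean of DMSO vehicle wells on each plate; positive means more glutamate uptake than control and negative means less.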 The conditions noted are these: MN-1 motor neuron cells, stronger effect = higher value.
The nature of test [24]: 75Q-TubH aggregate inhibition, S. cerevisiae, yeast (AID 1616). Conditions: S. cerevisiae 75Q-TubH polyglutamine aggregation suppression; stronger effect = higher value.
Test [25] is described as follows: viability loss in pontine glioma line – cell-based, SU-DIPG-XVII, MIPE5.0, CellTiter-Glo, qHTS, dose response (AID 1347060; cut-off not given, nearly all actives have AC50 up to about 26 µM;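 note: cells exposed to compound for 48 hours before viability readout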). Conditions: CellTiter-Glo ATP luminescence.
Test [26] is described as follows: viability loss in pontine glioma line – cell-based, SU-DIPG-XIII, MIPE5.0, CellTiter-Glo, qHTS, dose response (AID 1347064; cut-off not given, nearly all actives have AC50 up to about 23 µM;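 note: cells exposed to compound for 48 hours before the viability read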). The conditions noted are these: CellTiter-Glo ATP luminescence.
Test [27] can be described thus: viability loss in pontine glioma line – cell-based, SU-DIPG-XXV, MIPE5.0, CellTiter-Glo, qHTS, dose response (AID 1347065; cut-off not given, nearly all actives have AC50 up to about 26 µM;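 note: cells exposed to compound for 48 hours before ATP readout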). Conditions: CellTiter-Glo ATP luminescence.
Test [28] can be described thus: JHH-DIPG-1 glioma cell viability, MIPE5.0 library, CellTiter-Glo luminescence, qHTS (AID 1347067; cut-off not given, nearly all actives have AC50 up to about 26 µM;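 note: cells exposed to compound for 48 hours before readout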). Conditions: JHH-DIPG-1 glioma viability, CellTiter-Glo ATP luminescence.
Test [29] can be described thus: growth inhibition of DIPG cells – cell-based, MIPE5.0 library, qHTS (AID 1347068; cut-off not given, nearly all actives have IC50 up to about 30 µM;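 note: cells exposed to compound for 48 hours before viability readout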). The conditions noted are these: SU-DIPG-XXV viability.
Test [30] concerns the target ATP-dependent translocase ABCB1 (Homo sapiens) (UniProt P08183). Briefly: P-glycoprotein substrate transport blockade – cell-based (AID 377; in the data active = fluorescence slope change above about 50%). The conditions noted are these: MDR1-expressing cells, fluorescent substrate accumulation slope; stronger effect = higher value; concentration not given here.
The nature of test [31]: compounds altering viability of human ES cells (AID 493140).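 Note: cells exposed to compounds for four days before counting.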 Conditions: human embryonic stem cell survival screen; stronger effect = higher value.
Where [32] appears, read: measured here: relative caspase fold change +Dox/-Dox.
Setting [33] is: measured here: total cells with miR-34 induction, stronger effect = lower value.
Where [34] appears, read: measured here: total cells without miR-34 induction.
[35] abbreviates: MELAS cybrid survival, CellTiter-Glo 48 h, stronger effect = higher value.
The mark [36] stands for this setting: Rieske KO mouse fibroblast survival, CellTiter-Glo 72 h.

“And” between values parts separate entries of the source, which are not always exact repeats. Equal entries are not always repeated. Inconclusive results are not listed. For some assays here: Results with a measured potency or affinity are listed apart. The source made the active and inactive calls. Unless noted, the rule behind the calls is not given here.

Sequence of 6-phosphogluconate dehydrogenase, decarboxylating (Homo sapiens) (P52209 whole entry, looked up): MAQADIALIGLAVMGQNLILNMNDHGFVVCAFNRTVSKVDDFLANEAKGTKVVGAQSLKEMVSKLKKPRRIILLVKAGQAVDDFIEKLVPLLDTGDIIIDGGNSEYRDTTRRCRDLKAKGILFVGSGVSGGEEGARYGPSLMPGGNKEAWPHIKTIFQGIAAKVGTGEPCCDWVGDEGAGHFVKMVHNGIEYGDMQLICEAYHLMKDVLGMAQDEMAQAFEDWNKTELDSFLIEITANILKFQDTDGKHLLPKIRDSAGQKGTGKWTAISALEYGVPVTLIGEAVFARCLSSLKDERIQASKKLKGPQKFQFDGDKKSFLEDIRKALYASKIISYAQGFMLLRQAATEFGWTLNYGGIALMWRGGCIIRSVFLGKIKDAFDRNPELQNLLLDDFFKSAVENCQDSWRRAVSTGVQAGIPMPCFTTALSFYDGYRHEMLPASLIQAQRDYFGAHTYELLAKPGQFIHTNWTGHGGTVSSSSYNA
Sequence of ATP-dependent translocase ABCB1 (Homo sapiens) (P08183 whole entry, looked up): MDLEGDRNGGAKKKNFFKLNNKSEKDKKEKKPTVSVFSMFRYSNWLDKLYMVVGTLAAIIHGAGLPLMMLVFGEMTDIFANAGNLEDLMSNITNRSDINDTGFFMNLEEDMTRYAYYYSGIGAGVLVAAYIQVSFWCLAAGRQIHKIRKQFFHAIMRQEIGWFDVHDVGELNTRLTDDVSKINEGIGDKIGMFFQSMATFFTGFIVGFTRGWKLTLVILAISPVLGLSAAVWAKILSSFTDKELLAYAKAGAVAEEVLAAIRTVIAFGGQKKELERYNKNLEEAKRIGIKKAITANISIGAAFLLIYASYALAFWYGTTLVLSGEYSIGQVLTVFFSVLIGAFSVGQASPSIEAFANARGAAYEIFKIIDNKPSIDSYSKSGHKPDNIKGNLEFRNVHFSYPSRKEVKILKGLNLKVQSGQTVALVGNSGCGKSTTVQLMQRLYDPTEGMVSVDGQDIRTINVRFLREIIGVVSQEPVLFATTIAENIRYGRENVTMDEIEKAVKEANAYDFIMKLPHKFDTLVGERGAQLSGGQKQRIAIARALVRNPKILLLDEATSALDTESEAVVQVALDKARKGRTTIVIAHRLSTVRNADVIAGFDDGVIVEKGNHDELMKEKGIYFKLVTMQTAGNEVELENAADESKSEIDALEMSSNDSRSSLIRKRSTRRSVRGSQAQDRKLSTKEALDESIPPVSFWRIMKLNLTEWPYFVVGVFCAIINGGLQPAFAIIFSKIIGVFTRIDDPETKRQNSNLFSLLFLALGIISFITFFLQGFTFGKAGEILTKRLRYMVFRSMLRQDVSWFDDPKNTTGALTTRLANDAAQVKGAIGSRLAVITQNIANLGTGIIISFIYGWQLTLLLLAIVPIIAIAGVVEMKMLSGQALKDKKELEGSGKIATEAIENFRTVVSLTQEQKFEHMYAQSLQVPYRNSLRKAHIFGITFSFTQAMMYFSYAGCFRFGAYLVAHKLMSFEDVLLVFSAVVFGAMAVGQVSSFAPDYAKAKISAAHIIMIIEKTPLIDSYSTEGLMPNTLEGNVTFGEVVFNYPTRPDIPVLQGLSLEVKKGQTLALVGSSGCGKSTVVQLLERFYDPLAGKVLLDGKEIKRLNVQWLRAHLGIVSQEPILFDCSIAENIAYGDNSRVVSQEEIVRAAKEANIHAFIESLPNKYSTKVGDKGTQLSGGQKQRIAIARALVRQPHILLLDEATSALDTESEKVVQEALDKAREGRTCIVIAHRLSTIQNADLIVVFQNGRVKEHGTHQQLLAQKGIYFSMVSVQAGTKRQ

Take `COc1cc([C@@H]2c3cc4c(cc3[C@H](OC(C)=O)[C@H]3COC(=O)[C@@H]23)OCO4)cc(OC)c1OC`: in test [1], the inhibition is -3.31% (inactive). For the same molecule, the activity remaining in test [2] is 96.2% (inactive). In addition, the luciferase signal in [3] is 64 AU (inactive).
As to `CCNc1nc(Cl)nc(NC(C)C)n1`, the inhibition in test [1] was 7.64% (inactive). Besides, in test [2], the activity remaining is 97.8% (inactive). The values for the fold change in test [4] (stronger effect = lower value) and in test [4] (setting [32]) were 0.888 (inactive) and 0.465, respectively. For the same molecule, the cell count in test [4] (setting [33]) worked out at 8110; in [4] (setting [34]), 9140. For the same molecule, the z-score was 3.44 (active) in test [5] (setting [35]), -0.553 in [5] (setting [36]) and 0.59 (inactive) in test [6]. For the same molecule, the luciferase signal in test [3] was 36 AU (inactive).
With `C[C@]12CC[C@H]3[C@@H](CCC4=CC(=O)CC[C@@]43C)[C@@H]1CC[C@@H]2O`, the parasite load remaining in [7] is 61.8% (inactive). The viability in test [7] was 72.2%. For the same molecule, the fluorescence ratio is 0.93 (inactive) in test [8] and 0.96 (inactive) in [11]. For the same molecule, the figures for the inhibition in [9], in test [10] and in test [1] were 1.53% (inactive), 0.39% (inactive) and 16.5% (inactive), respectively. Besides, the call in [12], in [13], in test [14] and in test [15] was inactive. Moreover, in [16], the remaining NAD is 10 nM (inactive). Further, in test [3], the luciferase signal was 68 AU (inactive).
On to `NNCc1ccccc1`, for which, in [7], the parasite load remaining was 106% (inactive) and the viability came to 91.4%. The inhibition in test [1] was 9.93% (inactive). Also, the activity remaining in [2] is 105% (inactive).
As to `CC(=O)Oc1ccc(Cl)c2cccnc12`, the inhibition in test [17] was determined as 11.4%. Besides, the score in test [18] worked out at 0.08. In [19], the rescue above control amounted to 7.46. Also, in test [20], the cytochrome c release ratio was determined as 1.44. The molecule also registered an inhibition of aggregation in test [21] of 87.2%. This molecule came in with a normalised LDH release in test [22] of 1.08. For the same molecule, the glutamate uptake change in test [23] is 14.2%. Moreover, the aggregation suppression score in [24] was 0.0401. In test [7], the parasite load remaining was -5% (inactive) and the viability stood at 65.2%. In addition, the inhibition in test [1] was -4.5% (inactive). Also, the activity remaining in test [2] is 124% (inactive).
Turning to `CC(C)[C@]12O[C@H]1[C@@H]1O[C@@]13[C@@]1(C)CCC4=C(COC4=O)[C@@H]1C[C@@H]1O[C@@]13C2=O`, in test [1], the inhibition was 3.27% (inactive). Moreover, the AC50 in test [25] was 295 nM (active); in test [26] it was 263 nM (active); in test [27], 372 nM (active); in test [28], 132 nM (active). The IC50 in test [29] is 372 nM (active).
With `COc1cc([C@@H]2c3cc4c(cc3[C@H](OC(C)=O)[C@H]3COC(=O)[C@H]23)OCO4)cc(OC)c1OC`, in test [1], the inhibition was -6.91% (inactive). For the same molecule, in [2], the activity remaining was 112% (inactive). Further, the luciferase signal in test [3] was 244 AU (active).
Turning to `C[C@]12CCC(=O)C=C1C=C[C@@H]1[C@@H]2CC[C@@]2(C)[C@H]1CC[C@@]2(O)CCC(=O)O`, in test [30], the fluorescence slope change is 75% (active). In addition, the survival in [31] was 19.2 (inactive). Also, the parasite load remaining in [7] is 48.7% (inactive) and 84.2% (inactive). In addition, the viability in test [7] was 45.8% and 86.3%. Also, the inhibition in [1] was -4.06% (inactive). Moreover, the fold change in test [4] (stronger effect = lower value) was 0.935 (inactive); in test [4] (setting [32]), 1.18. The cell count in test [4] (setting [33]) came out at 8420; in test [4] (setting [34]), 9010. Further, the z-score in test [5] (setting [35]) was 0.754 (inactive); in test [5] (setting [36]) it was 0.299.
